PubChem BioAssay AID1159580 (chemical genetic matrix, 2015)
“And” between values parts separate entries of the source, which are not always exact repeats. Identical values can stand only once. In all, about 5,500 compounds went through this assay and about 2,000 (36%) were called active. Roughly 18% stayed inconclusive and do not appear here. No stated cut-off is given here; in the data, active means normalized growth mostly below about 0.91 (no sharp cut-off); inconclusive means no clear call, values can overlap the other calls; inactive means mostly above about 0.92. Some of the results follow.

Assay: chemical genetic growth profiling, strain panel (AID 1159580);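 further: tested at 20 µM; growth read once vehicle control cultures reached saturation at 30 °C; 1 = growth at the plate median or of vehicle wells; lower values mean less growth of the strain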
Conditions: S. cerevisiae deletion strains, growth OD

Measured: normalized growth

O=C(O)C1CC([C@@H]2CCCCN2)CN2CCCCC12 (some centres not stated)
inactive: locus YAL021C, strain ccr4, active compounds read low 1.02 | locus YAL026C, strain drs2, active compounds read low 0.967 | locus YAL030W, strain snc1, active compounds read low 0.972 | locus YBL061C, strain skt5, active compounds read low 0.985 | locus YBR009C, strain hhf1, active compounds read low 0.924 | locus YBR021W, strain FUR4, active compounds read low 1.08 | locus YBR023C, strain chs3, active compounds read low 1.01 | locus YBR171W, strain sec66, active compounds read low 0.974 | locus YBR229C, strain ROT2, active compounds read low 1.01 | locus YBR231C, strain swc5, active compounds read low 0.981 | locus YBR279W, strain paf1, active compounds read low 0.995 | locus YCL011C, strain gbp2, active compounds read low 0.953 | locus YCL016C, strain dcc1, active compounds read low 0.989 | locus YCL029C, strain bik1, active compounds read low 0.969 | locus YCL061C, strain MRC1, active compounds read low 0.983 | locus YCL069W, strain vba3, active compounds read low 0.969 | locus YCR088W, strain abp1, active compounds read low 0.987 | locus YDL005C, strain med2, active compounds read low 0.972 | locus YDL035C, strain GPR1, active compounds read low 1.01 | locus YDL040C, strain nat1, active compounds read low 0.981 | locus YDL074C, strain BRE1, active compounds read low 1.04 | locus YDL101C, strain DUN1, active compounds read low 1.03 | locus YDL134C, strain PPH21, active compounds read low 1.1 | locus YDL185W, strain tfp1, active compounds read low 0.968 | locus YDL192W, strain arf1, active compounds read low 0.967 | locus YDR001C, strain nth1, active compounds read low 0.97 | locus YDR069C, strain doa4, active compounds read low 0.97 | locus YDR101C, strain arx1, active compounds read low 0.984 | locus YDR137W, strain rgp1, active compounds read low 0.978 | locus YDR159W, strain sac3, active compounds read low 0.958 | locus YDR162C, strain NBP2, active compounds read low 1.08 | locus YDR195W, strain ref2 0.924 | locus YDR297W, strain sur2, active compounds read low 0.984 | locus YDR318W, strain mcm21, active compounds read low 0.98 | locus YDR334W, strain swr1, active compounds read low 0.963 | locus YDR335W, strain msn5, active compounds read low 0.983 | locus YDR388W, active compounds read low 0.986 | locus YDR392W, strain spt3, active compounds read low 0.902 | locus YDR502C, strain sam2, active compounds read low 0.993 | locus YEL003W, strain gim4, active compounds read low 0.98 | locus YEL037C, strain rad23, active compounds read low 0.987 | locus YEL061C, strain CIN8 (second series), active compounds read low 0.97 | locus YEL061C, strain CIN8, active compounds read low 1.01 | locus YER015W, strain faa2, active compounds read low 0.997 | locus YER016W, strain bim1, active compounds read low 0.993 | locus YER110C, active compounds read low 0.992 | locus YER111C, strain swi4, active compounds read low 0.965 | locus YER155C, strain BEM2 (second series), active compounds read low 0.968 | locus YER155C, strain BEM2, active compounds read low 1.01 | locus YER167W, strain BCK2, active compounds read low 1.02 | locus YFR010W, strain ubp6, active compounds read low 0.969 | locus YGL078C, strain dbp3, active compounds read low 0.993 | locus YGL086W, strain mad1, active compounds read low 1.03 | locus YGL167C, strain pmr1, active compounds read low 0.957 | locus YGL173C, strain kem1, active compounds read low 0.979 | locus YGL227W, strain vid30, active compounds read low 0.959 | locus YGL240W, strain doc1, active compounds read low 0.959 | locus YGL248W, strain PDE1, active compounds read low 1.04 | locus YGL253W, strain hxk2, active compounds read low 0.999 | locus YGR078C, strain PAC10, active compounds read low 1.06 | locus YGR135W, strain pre9, active compounds read low 0.979 | locus YGR229C, strain SMI1, active compounds read low 1.08 | locus YGR252W, strain gcn5, active compounds read low 1.05 | locus YHR013C, strain ard1, active compounds read low 0.93 | locus YHR027C, strain rpn1, active compounds read low 0.971 | locus YHR030C, strain SLT2, active compounds read low 0.997 and 0.989 | locus YHR079C, strain IRE1 (second series), active compounds read low 0.998 | locus YHR079C, strain IRE1, active compounds read low 0.998 | locus YHR094C, strain hxt1, active compounds read low 0.978 | locus YHR129C, strain ARP1, active compounds read low 1.01 | locus YHR142W, strain chs7, active compounds read low 1.01 | locus YHR200W, strain rpn10, active compounds read low 0.968 | locus YIL066C, strain RNR3, active compounds read low 1.05 | locus YIL073C, strain SPO22, active compounds read low 0.984 | locus YIL125W, strain kgd1, active compounds read low 0.993 | locus YIR030C, strain dcg1, active compounds read low 0.985 | locus YJL092W, strain hpr5, active compounds read low 0.976 | locus YJL095W, strain BCK1 (second series), active compounds read low 1 | locus YJL095W, strain BCK1, active compounds read low 1.08 and 1.04 | locus YJL115W, strain asf1, active compounds read low 0.978 | locus YJL129C, strain trk1, active compounds read low 0.973 | locus YJL134W, strain LCB3, active compounds read low 1 | locus YJL154C, strain vps35, active compounds read low 0.986 | locus YJL164C, strain tpk1, active compounds read low 0.997 | locus YJL166W, strain qcr8, active compounds read low 0.995 | locus YJL168C, strain set2, active compounds read low 0.986 | locus YJL187C, strain SWE1 (second series), active compounds read low 1.04 | locus YJL187C, strain SWE1, active compounds read low 0.976 | locus YJR043C, strain POL32, active compounds read low 1.04 | locus YJR066W, strain TOR1, active compounds read low 0.941 | locus YJR075W, strain HOC1, active compounds read low 1.03 | locus YKL009W, strain mrt4, active compounds read low 0.968 | locus YKL068W, active compounds read low 0.99 | locus YKL085W, strain MDH1 (second series), active compounds read low 1.01 | locus YKL085W, strain MDH1, active compounds read low 1.01 | locus YKL160W, strain elf1, active compounds read low 1.01 | locus YKR001C, strain vps1, active compounds read low 1.02 | locus YKR026C, strain gcn3, active compounds read low 0.973 | locus YKR091W, strain srl3, active compounds read low 0.956 | locus YLL001W, strain dnm1, active compounds read low 1.01 | locus YLL026W, active compounds read low 0.999 | locus YLL041C, strain sdh2, active compounds read low 0.997 | locus YLR027C, strain aat2, active compounds read low 0.972 | locus YLR039C, strain RIC1, active compounds read low 1.01 | locus YLR058C, strain SHM2, active compounds read low 1.02 | locus YLR102C, strain apc9, active compounds read low 0.998 | locus YLR113W, strain HOG1, active compounds read low 1.02 | locus YLR221C, strain rsa3, active compounds read low 0.993 | locus YLR258W, strain gsy2, active compounds read low 0.982 | locus YLR262C, strain YPT6 (second series), active compounds read low 0.978 | locus YLR262C, strain YPT6, active compounds read low 1.04 | locus YLR268W, strain sec22, active compounds read low 1.02 | locus YLR320W, strain mms22, active compounds read low 0.984 | locus YLR330W, strain CHS5, active compounds read low 1 | locus YLR342W, strain FKS1 (second series), active compounds read low 1.07 | locus YLR342W, strain FKS1, active compounds read low 0.958 | locus YLR357W, strain rsc2, active compounds read low 0.963 | locus YLR370C, strain arc18, active compounds read low 0.957 | locus YLR371W, strain rom2, active compounds read low 0.945 | locus YLR384C, strain iki3, active compounds read low 0.988 | locus YLR418C, strain cdc73, active compounds read low 1.01 | locus YML016C, strain PPZ1, active compounds read low 1.02 | locus YML032C, strain rad52, active compounds read low 0.986 | locus YML120C, strain ndi1, active compounds read low 0.991 | locus YML124C, strain tub3, active compounds read low 0.978 | locus YMR058W, strain fet3, active compounds read low 0.968 | locus YMR078C, strain ctf18, active compounds read low 0.963 | locus YMR125W, strain sto1, active compounds read low 0.917 | locus YMR129W, active compounds read low 0.96 | locus YMR205C, strain PFK2, active compounds read low 0.931 | locus YMR223W, strain ubp8, active compounds read low 0.981 | locus YMR231W, strain pep5, active compounds read low 0.967 | locus YMR307W, strain GAS1, active compounds read low 1.13 | locus YNL067W, strain RPL9B, active compounds read low 1.05 | locus YNL071W, strain lat1, active compounds read low 0.987 | locus YNL153C, strain GIM3, active compounds read low 1.07 | locus YNL183C, strain NPR1, active compounds read low 0.97 | locus YNL209W, strain ssb2, active compounds read low 0.965 | locus YNL233W, strain BNI4, active compounds read low 1.06 | locus YNL248C, strain rpa49, active compounds read low 1.01 | locus YNL250W, strain rad50, active compounds read low 0.983 | locus YNL271C, strain bni1, active compounds read low 0.968 | locus YNL298W, strain CLA4, active compounds read low 0.972 | locus YNL307C, strain MCK1, active compounds read low 0.999 | locus YNL322C, strain KRE1 (second series), active compounds read low 0.971 | locus YNL322C, strain KRE1, active compounds read low 1.01 | locus YNR049C, strain mso1, active compounds read low 0.978 | locus YNR052C, strain pop2, active compounds read low 0.975 | locus YOL006C, strain TOP1, active compounds read low 1.08 | locus YOL012C, strain htz1 0.943 | locus YOL147C, strain pex11, active compounds read low 0.995 | locus YOR001W, strain rrp6, active compounds read low 1.03 | locus YOR061W, strain CKA2, active compounds read low 1.01 | locus YOR069W, strain VPS5, active compounds read low 1 | locus YOR070C, strain gyp1, active compounds read low 0.999 | locus YOR080W, strain dia2, active compounds read low 0.973 | locus YOR083W, strain WHI5, active compounds read low 1.02 | locus YOR106W, strain vam3, active compounds read low 1 | locus YOR136W, strain idh2, active compounds read low 1.01 | locus YOR144C, strain elg1, active compounds read low 0.996 | locus YOR184W, strain ser1, active compounds read low 1.01 | locus YOR231W, strain MKK1, active compounds read low 0.98 | locus YOR265W, strain rbl2, active compounds read low 0.946 | locus YOR270C, strain vph1, active compounds read low 0.989 | locus YOR290C, strain snf2, active compounds read low 0.917 | locus YOR316C, strain cot1, active compounds read low 0.971 | locus YPL051W, strain arl3, active compounds read low 1.01 | locus YPL055C, strain LGE1, active compounds read low 1.06 | locus YPL078C, strain atp4, active compounds read low 0.988 | locus YPL106C, strain sse1, active compounds read low 0.959 | locus YPL240C, strain hsp82, active compounds read low 0.977 | locus YPL256C, strain CLN2, active compounds read low 1.01 | locus YPR119W, strain clb2, active compounds read low 0.987 | locus YPR141C, strain kar3, active compounds read low 0.983 | locus YPR163C, strain tif3, active compounds read low 0.989 | locus YPR167C, strain met16, active compounds read low 0.975 | strain wtn01, active compounds read low 0.989
